Test results: the supplement of paper PMC10681739

Each sequence was assayed against RUNX1 (UniProt Q01196) (assay: RUNX1 binding intensity (PBM fluorescence), RUNX1 alone (arbitrary fluorescence units); higher = stronger binding). Conditions: RUNX1 concentration 2 nM; ETS1 concentration 0 nM.
Procedure: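 Cooperative gcPBM on 36-bp genomic probes with neighbouring ETS1 and RUNX1 sites. Recombinant human RUNX1 (2 nM) was incubated alone or with ETS1 (25 nM) and detected with anti-RUNX1 antibody plus Alexa488 secondary. Values are medians over 4 replicate spots; the RUNX1+ETS1 data were normalised to the RUNX1-only data. The probes sit in constant array flanks that are not printed.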
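Note: Full-length recombinant human RUNX1 bound to double-stranded 36-bp genomic probes on a high-density microarray, scored as Alexa488 fluorescence per spot via anti-RUNX1 antibody, median of four replicate spots.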

Sequence of RUNX1 (Q01196 whole entry): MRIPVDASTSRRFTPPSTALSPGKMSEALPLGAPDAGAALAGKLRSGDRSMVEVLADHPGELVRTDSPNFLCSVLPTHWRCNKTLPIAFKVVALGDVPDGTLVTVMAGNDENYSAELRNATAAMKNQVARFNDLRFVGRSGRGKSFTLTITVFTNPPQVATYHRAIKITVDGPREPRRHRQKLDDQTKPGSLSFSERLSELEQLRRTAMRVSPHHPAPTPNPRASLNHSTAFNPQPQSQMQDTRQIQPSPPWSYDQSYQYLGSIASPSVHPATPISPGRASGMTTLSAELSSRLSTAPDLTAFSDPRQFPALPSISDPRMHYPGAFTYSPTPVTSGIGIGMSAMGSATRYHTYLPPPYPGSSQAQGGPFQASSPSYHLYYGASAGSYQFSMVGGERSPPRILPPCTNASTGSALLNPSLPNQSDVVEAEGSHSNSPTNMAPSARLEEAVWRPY

| Sequence | RUNX1 binding intensity |
| --- | --- |
| ACAGATCCAAGGAAGCATATCCCGCAAGCAACTGTT | 797 |
| AGCCCCTACCACTTCCCCCCACAGCAGTTCTGAGAT | 1410 |
| TTGGTCAGGATGTGGCTGAAGAAGCCACAAGAAAAA | 769 |
| TCGCCCGCCGCTTCCTGTCGCGGCGCCGCAGAGGCC | 821 |
| TCTGTCGTCCCACTTCCTGCTGCGGTTTCCACCTCG | 8620 |
| TGGAAGCGGCTTCCGGGGTGAATGCGGTTGGATCGT | 1030 |
| GCCCCAGCGTTTCCTCTTACCCACAATGCCCCGCCC | 1510 |
| CTGCGCGGCCGGAAGTCGGCGGTTTCCCAGACGACG | 759 |
| GCTCCTGGCCCGCACTTCCGACCACACACTGGGGAC | 1180 |
| ACACCTCAGGAAGTGGCAGAGACCACAACAAGTCAG | 816 |
| ACACACTGACTTCCTGTTGTGGGAGATAAAGTGTGG | 698 |
| GGCAACCGGCCCCGGAAGTTGCGGCAGGTGCGTCCA | 685 |
| GGCGCGGGCTGCTTCCGGTCTGCGGGCCTGAGGAGG | 672 |
| GACCAATGTAAACAAGGATGTGGGTTCTCCGGGCAC | 706 |
| GGCTGTGCTTCAGGATGTGGTAATGCTTGGGAGGCG | 780 |
| TACCCCGCCGGAAGCCCCCTGCTCTGTGGGAACCGG | 894 |
| GCGATCGGAGCGGAAGTGGAGCTACCGCCACCGCCG | 819 |
| CCCGCTACACAAGGCGGATGTGGTACCCTCACTTGT | 891 |
| CAAGGCACCAACGGATGTGGTATCTGGTGAGGGCTT | 846 |
| TGAAACCCAGCAGGATGTGGGTTAACGGCAGGGGAG | 733 |

| Sequence | RUNX1 binding intensity |
| --- | --- |
| CTTACCTACAGTTCCGCTTGCTGTGGTTTCAGTTAC | 1040 |
| GAGGCAGGCGGATGTCAGTGTGGTTAGAGCACAGTG | 782 |
| GCTCCGCTTCCGGGAGGCGGGGCTTCTGCGGGTTCC | 737 |
| CTGAGACCTCGGGCAGGATGTGGCTTCCCCAGAGTT | 684 |
| CAGCAAAAGGCAGGATGTGGTTAAAACTGTGCTCTG | 1110 |
| CTGAAACAGGAAGCTGAGGGTGCGGTTGGGGGAGGA | 811 |
| GTTCATCCAGGAAACCCCAACCCAGTGCCGCAGTAT | 895 |
| GGCTTCCGGCGGGGTACCCTCCTCTGTGGGCGGGGC | 841 |
| GAGGGTTGCTGGGGGGAAGTGTGGTAAATCTTTTCC | 938 |
| AGCAGCTGCCAGAGGAAGTCTGCGGTCGGAACAGGC | 1410 |
| GCAGAAACAGGAAGAGACAGGGCTGACCGCAGCAGG | 1230 |
| CCCGGAGGACGTCCGGCCTCTGTGAGCCGCAACCTT | 838 |
| CCCACTGATAAGACAGGATGTGGTAAAGAAGCCAGC | 776 |
| CTCACAGCAGCCCCAGGAAACCACCTCTTCCTTCAG | 997 |
| GTGTGGAAGGAGGAAGCGAGAATGTGGTTACTTAGG | 868 |
| GGCTGCAGGAAGTGGGAAGGTGTGGCTTTGAGTCTC | 755 |
| TTTTCTTTCCTAGGAAGTGGTTGCTGGGTTCTGAGG | 831 |
| AAAGAGGAAATCACGTACCCGAAAACCACATGCACA | 1010 |
| CCCAGGCTTCCGGGTTGAATATGTGGGCTGAGGCGA | 819 |
| AGGTCTCCGGAAGTGGGTCTGCGGCGCGCGGGATGC | 637 |
